Holding throughout (assay): qHTS profiling for inhibitors of Plasmodium falciparum proliferation (AID 504749); also: nearly all actives have a fitted effect of over 60% in size
What all share (details): P. falciparum in erythrocytes, SYBR Green DNA, 72 h; series mostly up to 28.7 µM

The subject of one assay is CP335. A digest of the protocol:
(§1)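 P. falciparum-infected erythrocytes (0.3% parasitemia, 2.5% hematocrit final) were exposed to compounds for 72 h at 37 C in 5% CO2, then lysed with SYBR Green buffer overnight at room temperature; parasite DNA fluorescence was normalized to artemisinin and DMSO controls.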

Another assay has as its system Dd2. In a few lines:
as §1

For a further assay, the system named is P94_40. A digest of the protocol:
as §1

The subject of a further assay is CP329. In a few lines:
as §1

In the next assay the test system is DIV14. A digest of the protocol:
as §1

A further assay relates to DIV17. In a few lines: as §1
Another assay has as its system FAB9. In a few lines:
as §1

Another assay relates to GB4. In a few lines:
as §1

For another assay, the system named is HB3. A digest of the protocol:
as §1

A further assay relates to ICS. A digest of the protocol:
as §1

A further assay concerns JCK. In a few lines:
as §1

A further assay has as its system CP315. A digest of the protocol:
as §1

A further assay deals with CP325. A digest of the protocol: as §1
Another assay concerns DIV30. In a few lines:
as §1

For another assay, the system named is ECU. In a few lines:
as §1

The test system of a further assay is N140. In a few lines:
as §1

A further assay concerns CP305. In a few lines: as §1
A further assay concerns DFO2036. In a few lines: as §1
The next assay has as its system P93_24. A digest of the protocol: as §1

Results on 16 molecules are retold here after PubChem BioAssay (NCATS).

Records with an inconclusive call do not appear. Activity calls are given as the source filed them. Calls follow the shape of the dose curve; as a rule, active = well fitted inhibition curve with a large enough effect; inconclusive = small, poorly fitted or top-dose-only effect; inactive = flat fitted curve, though single readings scatter.
Potency is read from the fitted curve at half-maximal effect.

With `C/C(=C\C(=O)OCCCCCCCCC(=O)O)C[C@@H]1OC[C@H](C[C@@H]2O[C@H]2[C@@H](C)[C@H](C)O)[C@@H](O)[C@H]1O`, the Potency is 0.151 µM (active) in the assay with CP335, 0.178 µM (active) in the assay with Dd2 and 0.141 µM (active) with P94_40.

With `CN(C)CCC=C1c2ccccc2C(C)(C)c2ccccc21`, the Potency entry in the assay on CP329, in the assay on FAB9, in the assay on HB3 and in the assay with JCK was “inactive” throughout. Moreover, the Potency is 6.75 µM (active) in the assay with DIV14, 6.75 µM (active) in the assay on DIV17, 13.5 µM (active) in the assay with GB4 and 7.94 µM (active) with ICS.

For `O=c1n(CC2CO2)c(=O)n(CC2CO2)c(=O)n1CC1CO1` (stereo not given), the Potency entry in the assay with CP315, in the assay with CP325, in the assay with CP329, with DIV30, in the assay with ECU and in the assay on FAB9 was “inactive” throughout. Besides, the Potency result with HB3, in the assay with JCK and in the assay with N140 was “inactive” in each case.

As for `COc1ccc(/C=C/C(=O)OCCC(C)C)cc1`, the Potency entry with CP305, with CP315, in the assay on CP325, in the assay with CP329, in the assay with CP335 and in the assay on DFO2036 was “inactive” each time. Further, the Potency result in the assay with DIV14, with DIV17, in the assay with DIV30, with Dd2, in the assay with ECU and with FAB9 was “inactive” in each case. Besides, the Potency entry with GB4, in the assay on HB3, with ICS, in the assay on JCK, with P93_24 and with P94_40 was “inactive” each time.

With `O=C(CCCN1CCN2CCCC2C1)c1ccc(F)cc1` (stereo not given), the Potency result in the assay with CP305, in the assay on CP315, in the assay with CP325, in the assay on CP329, with CP335 and in the assay on DFO2036 was “inactive” throughout. Also, the Potency result in the assay with DIV30, in the assay with ECU, with FAB9, with HB3, with ICS and in the assay on JCK was “inactive” in each case. Besides, the Potency result in the assay with P94_40 was “inactive”. The Potency was 12.6 µM (active) in the assay on Dd2 and 10 µM (active) in the assay with N140.

`O.O.O.O.O.O.O.O=S(=O)([O-])[O-].[Co+2]`: the Potency in the assay on CP305 was 6.75 µM (active); in the assay with CP329, 12 µM (active); with CP335, 6.75 µM (active); in the assay on DFO2036, 11.2 µM (active); in the assay on DIV30, 9.53 µM (active); with Dd2 it was 7.94 µM (active). The Potency with ECU is 12.6 µM (active); with FAB9 it was 11.2 µM (active); in the assay with GB4 it was 8.49 µM (active); in the assay on ICS, 5.62 µM (active); in the assay on JCK, 12.6 µM (active); in the assay with N140 it was 12.6 µM (active). Further, the Potency entry with P93_24 and with P94_40 was “inactive” throughout.

Turning to `CN(C)CCCSc1ccccc1NC(=O)/C=C/c1ccccc1`, the Potency result in the assay on CP305, in the assay on CP315, in the assay with CP325, with CP329, with CP335 and with DFO2036 was “inactive” each time. In addition, the Potency result with DIV30, with ECU, in the assay on FAB9, in the assay with HB3, in the assay on ICS and with JCK was “inactive” each time. Further, the Potency entry in the assay on N140, with P93_24 and in the assay with P94_40 was “inactive” each time.

As for `CO/N=C(\C(=O)N[C@@H]1C(=O)N2C(C(=O)[O-])=C(C[n+]3cccc4c3CCC4)CS[C@H]12)c1csc(N)n1`, the Potency entry in the assay with CP305, in the assay with CP315, in the assay on CP325, in the assay with CP329, in the assay on CP335 and with DFO2036 was “inactive” throughout. Moreover, the Potency result in the assay on DIV14, with DIV17, in the assay on DIV30, in the assay with Dd2, with ECU and in the assay on FAB9 was “inactive” throughout. Moreover, the Potency result in the assay on GB4, with HB3, in the assay on ICS, in the assay with JCK, with N140 and in the assay on P93_24 was “inactive” in each case. Moreover, in the assay with P94_40, the Potency result was “inactive”.

`CC(CN(C)C)CN1c2ccccc2Sc2ccc(C(F)(F)F)cc21` (stereo not given): the Potency entry with CP315, in the assay with CP325 and with FAB9 was “inactive” each time. Besides, the Potency with DFO2036 was 10 µM (active); in the assay with DIV14, 5.36 µM (active); with DIV17, 3.01 µM (active); with Dd2, 3.55 µM (active); with ICS, 10 µM (active); in the assay on N140 it was 11.2 µM (active). Besides, the Potency in the assay with P93_24 is 10 µM (active); with P94_40, 5.01 µM (active).

For the molecule `O=C1CCC(c2ccccc2)(C2CCN(Cc3ccccc3)CC2)C(=O)N1` (stereo not given), the Potency entry in the assay on CP315, with CP325, with CP329, with DFO2036, in the assay with DIV30 and in the assay on ECU was “inactive” throughout. Besides, the Potency entry in the assay on FAB9, with HB3, in the assay on ICS, in the assay on JCK, with N140 and in the assay with P93_24 was “inactive” each time. Besides, in the assay with P94_40, the Potency entry is “inactive”.

Consider `CC(C)OC(=O)Nc1ccc2nc(-c3cscn3)[nH]c2c1`, for which the Potency entry in the assay on CP305, with CP315, in the assay on CP325, in the assay on CP329, in the assay with CP335 and in the assay on DFO2036 was “inactive” each time. Further, the Potency result in the assay with DIV14, in the assay on DIV30, in the assay with Dd2, in the assay with ECU, with FAB9 and with GB4 was “inactive” throughout. Further, the Potency entry with HB3, in the assay on JCK, in the assay with N140, in the assay with P93_24 and in the assay with P94_40 was “inactive” in each case.

For `CCCOc1cc(N)ccc1C(=O)OCCN(CC)CC`, the Potency entry in the assay with CP305, in the assay with CP329, in the assay on DFO2036, in the assay on DIV14, with DIV17 and with Dd2 was “inactive” each time. Moreover, the Potency entry in the assay with ECU, with FAB9, in the assay on GB4, with HB3, in the assay on ICS and with JCK was “inactive” in each case. Also, the Potency result in the assay on N140, with P93_24 and with P94_40 was “inactive” throughout.

In the case of `CO/N=C(/C(=O)N[C@@H]1C(=O)N2C(C(=O)O)=C(COC(N)=O)CS[C@H]12)c1ccco1`, the Potency result in the assay with CP305, in the assay on CP315, in the assay on CP325, in the assay on CP329, in the assay on CP335 and in the assay on DFO2036 was “inactive” throughout. Besides, the Potency entry in the assay on DIV14, with DIV30, in the assay on Dd2, with ECU, in the assay with FAB9 and with JCK was “inactive” in each case. For the same molecule, the Potency result in the assay on N140 and with P94_40 was “inactive” each time. Further, the Potency in the assay with ICS was 8.91 µM (active).

As to `Oc1ccc(Cl)c2c1CCC2`, the Potency result in the assay on CP305, in the assay with CP315, in the assay with CP325, with CP329, with DFO2036 and in the assay with DIV14 was “inactive” each time. Besides, the Potency entry in the assay with DIV30, in the assay with Dd2, with ECU, in the assay on FAB9, in the assay on GB4 and in the assay on HB3 was “inactive” each time. Further, the Potency entry in the assay on JCK, with N140, with P93_24 and in the assay with P94_40 was “inactive” each time.

`O=C(c1cc2ccccc2o1)N1CCN(Cc2ccccc2)CC1`: the Potency entry with CP305, with CP315, with DIV30, in the assay with Dd2, in the assay with FAB9 and with HB3 was “inactive” in each case. Besides, the Potency result in the assay on ICS, in the assay on JCK and in the assay with P94_40 was “inactive” throughout.

In the case of `CC[C@H]1OC(=O)[C@H](C)[C@@H](O[C@H]2C[C@@](C)(OC)[C@@H](O)[C@H](C)O2)C(C)[C@@H](O[C@@H]2O[C@H](C)C[C@H](N(C)C)[C@@H]2O)[C@](C)(OC)C[C@@H](C)C(=O)[C@H](C)[C@@H](O)[C@]1(C)O` (stereo not given in full), the Potency result in the assay on CP305, in the assay on CP315, with DFO2036, in the assay on DIV14, in the assay on DIV17 and with DIV30 was “inactive” throughout. The Potency result with ECU, in the assay with JCK, in the assay on N140, in the assay on P93_24 and in the assay on P94_40 was “inactive” each time. The values for the Potency in the assay on CP335 and with ICS were 6.75 µM (active) and 10 µM (active), respectively.
